Hits are enriched below; roughly 5.9% of the tested compounds scored in any of these assays.
FXN GAA850 act: activators of GAA850 frataxin (FXN) promoter | HEK293 lucGAA850 FXN promoter luciferase reporter, 24 h; percent of 10 µM SAHA response | activation, % at 6 µM | actives 0.56% (n = 360,000) | AID 540364;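 active = activation above the average of all compounds screened plus 3 SD, cutoff fixed separately per campaign, cut at about 7.5% in these data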;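 note: 0% = DMSO wells and 100% = 10 µM SAHA wells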
HSP90 refold inh: HSP90 refolding inhibition in rabbit reticulocyte lysate; inhibition, % at 5.6 µM; AID 1789; actives 0.91% (n = 290,000); luciferase refolding luminescence, 3 h;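 active = inhibition above the screen-wide mean plus 3 SD, computed separately per campaign, cut at about 16% in these data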;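 note: 0% = DMSO wells and 100% = 60 µM geldanamycin wells; inhibitors lower the luminescence because luciferase stays unfolded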
HSF1 activator: increases HSF-1 driven luciferase reporter signal. NIH3T3-HGL HSF-1 luciferase reporter, MG132, 8 h; 100% = twice DMSO control signal. activation, % at 9 µM. AID 504408. actives 1.7% (n = 300,000);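 active = mean replicate activation of at least 50% with a set share of replicates each reaching 50%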;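 note: 0% = median of the neutral control wells and 100% = twice that signal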
AHR act: activates the human aryl hydrocarbon receptor; actives 2.5% (n = 320,000); activation, % at 5 µM; P35869; AHR-responsive luciferase reporter cells, luminescence; AID 2796; in the data active = activation above about 47%;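 note: 0% = vehicle wells and 100% = reference agonist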
HSF1 inhib: HSF1 inhibition. NIH3T3-HGL HSE-luciferase, MG132-induced, luminescence 8 h; hits give low values. actives 0.77% (n = 300,000). AID 2098. activity change, negative = inhibition, % at 7.5 µM (by protocol);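 active = more than half of replicate wells show activity change below -50%, luminescence cut by over half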;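 note: luciferase reports HSF-1 transcriptional activity via heat shock element; 0% = median of DMSO wells and -100% = zero luminescence signal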
NR0B1 inh: NR0B1 (DAX1) inhibition. HEK293 Gal4-DAX1 luciferase reporter, luminescence. AID 504766. actives 0.99% (n = 340,000). inhibition, % at 6.75 µM. P51843;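 active = inhibition above the mean over all tested compounds plus 3 SD, cut at about 4.2% in these data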;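 note: 0% = DAX1-transfected cells with DMSO and 100% = empty-vector control cells with DMSO; inhibition shows as a rise in luminescence from relieved DAX1 repression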
AHR act cf: confirmation of human aryl hydrocarbon receptor activators; shares compounds with AHR act; human cells, AHR-responsive luciferase reporter, luminescence; activation, % at 9 µM; actives 87% (n = 2,300); AID 2845; in the data active = activation above about 49%;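 note: HepG2 hepatoma cells carrying a DRE-driven firefly luciferase reporter; 0% = vehicle wells and 100% = reference agonist wells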
PXR act counter: activates human PXR in AHR activator counter-screen. cell-based PXR reporter, luciferase luminescence. AID 434939. activation, % at 11.6 µM. shares compounds with AHR act. actives 88% (n = 2,300); in the data active = activation above about 11%;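 note: human hepatoma DPX-2 cells expressing full-length human PXR; 0% = DMSO and 100% = reference agonist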
Target sequence (O75469 whole entry, looked up): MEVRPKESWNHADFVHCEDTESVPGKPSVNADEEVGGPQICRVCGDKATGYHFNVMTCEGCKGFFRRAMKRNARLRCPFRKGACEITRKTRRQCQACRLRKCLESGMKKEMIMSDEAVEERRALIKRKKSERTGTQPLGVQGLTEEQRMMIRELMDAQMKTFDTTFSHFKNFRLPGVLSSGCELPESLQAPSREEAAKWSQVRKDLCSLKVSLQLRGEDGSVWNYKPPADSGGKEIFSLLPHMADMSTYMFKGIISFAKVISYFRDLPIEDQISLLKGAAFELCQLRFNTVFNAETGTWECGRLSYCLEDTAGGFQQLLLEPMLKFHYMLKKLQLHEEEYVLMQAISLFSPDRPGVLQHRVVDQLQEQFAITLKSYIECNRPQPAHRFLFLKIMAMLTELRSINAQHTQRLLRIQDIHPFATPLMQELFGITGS
The depositor's hits bear a star.

Results for CC(C)(C)CN1CCNC(=O)C1CC(=O)NCCN1CCCc2ccccc21 (stereo not given) ?
FXN GAA850 act: 0; HSP90 refold inh: 7; HSF1 activator: 1; AHR act: 2; HSF1 inhib: 0; NR0B1 inh: 3

How did COc1ccc(F)cc1CN1CCN(C(=O)CCC(=O)Nc2nnc(C3CCCCC3)s2)CC1 do in these assays?
FXN GAA850 act: -2; HSP90 refold inh: 5; HSF1 activator: 3; AHR act: 2; HSF1 inhib: -3; NR0B1 inh: 0

Results for CCCCN(C(=O)CCn1c(=O)oc2ccccc21)c1ccccc1 ?
FXN GAA850 act: 3; HSP90 refold inh: -1; HSF1 activator: 20; AHR act: 1; HSF1 inhib: 8; NR0B1 inh: 0

How did O=C(Nc1nccs1)c1csc2c1CCCC2 do in these assays?
FXN GAA850 act: 0; HSP90 refold inh: 3; HSF1 activator: 32; AHR act: 84*; HSF1 inhib: 9; NR0B1 inh: 1; AHR act cf: 121*; PXR act counter: 25*

What do the screens show for `COc1cc(NC(=O)c2cc(C3CC3)on2)c(OC)cc1Cl`?
FXN GAA850 act: 0; HSP90 refold inh: -2; HSF1 activator: 11; AHR act: 95*; HSF1 inhib: 6; NR0B1 inh: 0; AHR act cf: 110*; PXR act counter: 14*

Results for COC(=O)[C@H](Cc1ccccc1)N1C/C=C\COc2c(Cl)cc(Cl)cc2S1(=O)=O ?
FXN GAA850 act: 4; NR0B1 inh: 0

Results for CC(C)c1ccc2c(c1)C(c1cccs1)=NNC(c1ccncc1)=N2 ?
FXN GAA850 act: 1; HSP90 refold inh: 2; HSF1 activator: 15; AHR act: 2; HSF1 inhib: 8; NR0B1 inh: -3

What do the screens show for `CCCCC1(C2CCCC2)NC(=O)NC1=O` (stereo not given)?
FXN GAA850 act: -2; NR0B1 inh: 1

What do the screens show for `O=C(NCCc1ccccc1)C1CCN(C(=O)c2ccc([N+](=O)[O-])cc2)CC1`?
FXN GAA850 act: 1; HSP90 refold inh: -4; HSF1 activator: 12; AHR act: 0; HSF1 inhib: -4; NR0B1 inh: 0

How did CCOc1ccc2c(c1)sc(=NC(=O)C1CC1)n2C do in these assays?
FXN GAA850 act: 5; HSP90 refold inh: -3; HSF1 activator: 11; AHR act: 92*; HSF1 inhib: 5; NR0B1 inh: 1; AHR act cf: 71*; PXR act counter: 37*

What do the screens show for `COC(=O)c1sccc1NC(=O)c1c(Cl)cnn1C`?
FXN GAA850 act: 1; HSP90 refold inh: -1; HSF1 activator: -4; AHR act: 5; HSF1 inhib: -6; NR0B1 inh: 0

What do the screens show for `CC(=O)c1c(C)[nH]c(C(=O)NCCC2=CCCCC2)c1C`?
FXN GAA850 act: 1; HSP90 refold inh: 2; HSF1 activator: 37; AHR act: 146*; HSF1 inhib: 36; NR0B1 inh: 2; AHR act cf: 110*; PXR act counter: 70*

How did CCn1ncc(Br)c1C(=O)Nc1ccc(Cl)cn1 do in these assays?
FXN GAA850 act: 0; HSP90 refold inh: 5; HSF1 activator: -21; AHR act: 105*; HSF1 inhib: -5; NR0B1 inh: -1; AHR act cf: 115*; PXR act counter: 45*

How did CCOC(=O)C1=CN(Cc2cccc(-c3ccc(Cl)nc3)c2)S(=O)(=O)N(C)C1C (stereo not given) do in these assays?
FXN GAA850 act: 1; NR0B1 inh: -1

Results for Cc1nc(NC(=O)CC(C)C)sc1-c1csc(Nc2ccc(Cl)cc2)n1 ?
FXN GAA850 act: 1; HSP90 refold inh: 6; HSF1 activator: 37; AHR act: 92*; HSF1 inhib: 8; NR0B1 inh: 1; AHR act cf: 96*; PXR act counter: 20*

How did O=C(NC1CCCC1)C(c1ccncc1)N(CCCN1CCOCC1)C(=O)c1ccc(-c2ccccc2)[nH]1 (stereo not given) do in these assays?
FXN GAA850 act: -2; HSP90 refold inh: -1; HSF1 activator: 29; AHR act: 3; HSF1 inhib: 22; NR0B1 inh: 0

How did O=C(CCCC(=O)OCC(=O)c1ccc(Cl)cc1)NC1CCCCC1 do in these assays?
FXN GAA850 act: -1; HSP90 refold inh: 2; HSF1 activator: 6; AHR act: 32; HSF1 inhib: -8; NR0B1 inh: 1

What do the screens show for `C[C@@H]1CN([C@H](C)CO)S(=O)(=O)c2ccc(Br)cc2O[C@H]1CN(C)C(=O)C1CCCCC1`?
FXN GAA850 act: -2; NR0B1 inh: -1

What do the screens show for `C=C1C(=O)O[C@@H]2C[C@@H](C)[C@@H]3C=CC(=O)[C@@]3(C)[C@@H](OC(C)=O)[C@H]12`?
HSF1 activator: -87; AHR act: 81*; HSF1 inhib: -86*; AHR act cf: -14; PXR act counter: 283*

How did O=C(NNC(=O)c1cc2cc3ccccc3nc2s1)c1ccc(F)cc1 do in these assays?
FXN GAA850 act: -1; HSP90 refold inh: -4; HSF1 activator: 16; AHR act: 91*; HSF1 inhib: -4; NR0B1 inh: -1; AHR act cf: 46; PXR act counter: 12*

What do the screens show for `COc1ccc(C(=O)NN)cc1COc1ccc(Br)cc1`?
FXN GAA850 act: 0; HSP90 refold inh: -1; HSF1 activator: 22; AHR act: 102*; HSF1 inhib: -1; NR0B1 inh: 0; AHR act cf: 90*; PXR act counter: 17*

Results for CN(C)S(=O)(=O)c1cccc(NC(=O)c2ccc3c(c2)OCCO3)c1 ?
FXN GAA850 act: 2; HSF1 activator: inconclusive; AHR act: 102*; HSF1 inhib: 17; NR0B1 inh: 0; AHR act cf: 92*; PXR act counter: 110*

Results for COc1ccc(C(NC(=O)CN2C(=O)NC3(CCc4ccccc43)C2=O)c2ccc(OC)cc2)cc1 (stereo not given) ?
FXN GAA850 act: -2; NR0B1 inh: -1

What do the screens show for `O=C(O)c1ccccc1NC(=S)NC(=O)c1sc2ccccc2c1Cl`?
FXN GAA850 act: 0; HSP90 refold inh: -1; HSF1 activator: -1; AHR act: 1; HSF1 inhib: -2; NR0B1 inh: 3

How did Cc1cc(N/N=C/c2cccc(Br)c2)nc2ccccc12 do in these assays?
FXN GAA850 act: 6; HSP90 refold inh: 2; HSF1 activator: 24; AHR act: 100*; HSF1 inhib: 12; NR0B1 inh: 0; AHR act cf: 97*; PXR act counter: 34*

Assay outcomes (PubChem BioAssay)
